Screens from PubChem BioAssay.
Hits are enriched below; roughly 3.1% of the tested compounds scored in any of these assays.
PAX8 reporter = PAX8 transcriptional activity inhibition. AID 652154. inhibition, % at 12.6 µM. hit rate 1.2% among 360,000. RMG-I TPO-luciferase reporter, SteadyGlo, 24 h;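 active = mean replicate inhibition at least 60% with every replicate also reaching 60%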;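 note: luciferase light reporting Pax8 driven TPO promoter activity; plate controls were median of neutral control wells for no effect and mitoxantrone controls for full effect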
C2C12 statin = suppressors of simvastatin-induced myotoxicity in C2C12 myotubes; hit rate 0.78% among 330,000; rescue of ATP level, % at 7.49 µM; ATP luminescence, 48 h; scaled: DMSO 0, geranylgeraniol control 100;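 active = mean ATP rescue above about 67%, or every replicate alone reaching that limit, limit read from the data, passing the limit was not always enough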;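 note: myotubes were challenged with 10 µM simvastatin during compound exposure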
INS-1E GSIS act = primary screen for activators of insulin secretion dependent on glucose, INS-1E cells, GLuc reporter luminescence | hit rate 0.61% among 370,000 | INS-1E GLuc reporter insulin secretion, 2-3 h | activation, % at 16.6 µM | AID 743287;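 active = lowest replicate activation of at least 40%, so every replicate reaches that level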;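 note: 0% = median of neutral control wells and 100% = median of IBMX positive control wells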
EWS-Fli inh = inhibitors of EWS/Fli oncoprotein transcriptional activity; A673 NR0B1-luciferase reporter, viability-normalised; inhibition, % at 12.6 µM; hit rate 0.67% among 350,000; AID 651661;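 active = mean inhibition of at least 50% after viability correction, with every replicate also passing that limit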;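 note: firefly luciferase signal divided by Alamar Blue viability fluorescence both relative to DMSO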
HIV Env fusion = inhibitors of HIV Env-mediated cell fusion; inhibition, % at 12.3 µM; hit rate 1.1% among 360,000; HeLa-JRFL Env/CEM21 cell fusion, luciferase; AID 651610;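 active = mean replicate inhibition score of at least 50 and every replicate individually at or above 50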;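 note: 0% = plate neutral controls and 100% = maraviroc near 300 nM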
miR122 inh = blocks miR-122 activity in Huh7 sensor cells; Huh7 miR-122 Renilla luciferase sensor, 48 h; neutral wells = 0, positive control = 100; activation (reporter increase), % at 12.5 µM; hit rate 0.3% among 340,000; AID 602342;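 active = mean replicate activation score at least 90 and every replicate individually at or above 90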;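 note: higher luciferase means less miR-122 activity so hits act as miR-122 inhibitors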
Starred values were filed as active, the others as inactive; . = no result shown; [ ] = remark or other dose.

SMILES	PAX8 reporter	C2C12 statin	INS-1E GSIS act	EWS-Fli inh	HIV Env fusion	miR122 inh
CCc1ccc(OCC(=O)NC(NC(=S)Nc2ccccc2)C(Cl)(Cl)Cl)cc1 (stereo not drawn)	21	.	199*	.	-3	6
CCCCNS(=O)(=O)c1ccc2nc(-c3cccnc3)cc(C(=O)NC3CCCC3)c2c1	-24	6	7	6	8	97*
CCC(=O)N1CCc2cc(Br)cc(S(=O)(=O)CC(=O)OC)c21	.	105*	.	.	.	4
Cc1ccc(S(=O)(=O)Nc2ccc3c(c2)C(=O)N([C@@H](C)CO)C[C@H](C)[C@H](CN(C)Cc2ccc(C(F)(F)F)cc2)OCCCC[C@@H](C)O3)cc1	102*	.	6	9	-1[16.7 µM]	-5[16.7 µM]
C=C1CC(C)OC(c2ccccc2OCC(O)CN2CCCCC2)C1 (stereo not drawn)	.	115*	-21	.	2	-2
C[C@H]1CN([C@@H](C)CO)C(=O)Cc2cc(NC(=O)Nc3ccc(C(F)(F)F)cc3)ccc2O[C@H]1CN(C)CC1CCCCC1	-7	-20	20	0	3[16.7 µM]	-8[16.7 µM]
C=CC(=O)Nc1cccc(Oc2ncnc3[nH]cc(-c4cnc5ccccc5c4)c23)c1	47	0	.	-8	57*	-5
Cc1ccc(SCCCCN2CCOCC2)cc1	-30	-1	2	-18	11	8
Cc1ccc(NC(=O)Cn2nnc(C(=O)NCc3ccc4c(c3)OCO4)c2N)cc1	0	-28	0	.	5	.
CCOC(=O)[C@@H]1[C@@H]2C=C[C@]3(O2)[C@H](C(=O)NCc2ccccc2)N(CCCCCCO)C(=O)[C@@H]13	109*	.	.	32	13[16.7 µM]	.
O=C(C[C@H]1C=C[C@H](NC(=O)CN2CCOCC2)[C@H](CO)O1)NCc1cccc(F)c1	-1	-5	9	1	1[16.7 µM]	-1[16.7 µM]
CCOC(=O)N1CCN(c2c(NCc3cccs3)c(=O)c2=O)CC1	1	.	.	28	-20	4
O=C(NCc1cccs1)c1nc2c(nnn2Cc2ccccc2Cl)c(=O)[nH]1	.	15	.	.	111*	-11
Cc1noc(C)c1NC(=O)Nc1ccc2c(c1)CC(=O)N([C@@H](C)CO)C[C@@H](C)[C@H](CN(C)C(=O)Nc1cccc3ccccc13)O2	20	19	4	-8	12[16.7 µM]	-3[16.7 µM]
CCCCCCCN(C(=O)CCl)c1cccc(C)c1	103*	.	15	.	-5	-66
CSC1=C(C#N)C(c2ccccc2C)C(C#N)=C(N)N1 (stereo not drawn)	.	4	.	.	62*	-2
COc1ccccc1S(=O)(=O)N(C)C[C@@H]1Oc2cc(C#CCC(C)C)ccc2S(=O)(=O)N([C@@H](C)CO)C[C@@H]1C	.	-36	-8	23	38[16.7 µM]	-4[16.7 µM]
C[C@@H]1CN([C@H](C)CO)C(=O)c2cccc(NC(=O)Nc3ccc(F)cc3)c2O[C@@H]1CN(C)Cc1ccncc1	-15	3	21	-2	-14[16.7 µM]	0[16.7 µM]
COc1ccc(S(=O)(=O)Nc2ccc3c(c2)C(=O)N([C@@H](C)CO)C[C@@H](C)[C@H](CN(C)Cc2ccc(Cl)c(Cl)c2)OCCCC[C@@H](C)O3)cc1	73*	48	-14	12	14[16.7 µM]	-16[16.7 µM]
S=C(NCc1ccncc1)Nc1cc(Cl)cc(Cl)c1	-8	7	-16	-1	5	103*
CCC(=O)N1[C@H](CN(CC)C(=O)c2cccc(F)c2)[C@H](c2ccccc2)[C@@H]1CO	-15	5	13	17	.	125*[16.7 µM]
CCCNC(=O)[C@H]1[C@H](CO)[C@H]2Cn3c(ccc(-c4ccccc4F)c3=O)[C@@H]1N2C(=O)CC	-3	-13	-4	4	.	1[16.7 µM]
COc1ccc([Si](C)(C)[C@H]2[C@H](CCO)O[C@@]3(C(=O)N(Cc4ccc(NC(C)=O)cc4)c4ccccc43)[C@@H]2C)cc1	111*	.	.	-20	10[16.7 µM]	.
COc1ccc2c3c([nH]c2c1)[C@H](CO)N(C(=O)Nc1c(C)noc1C)CC31CN(CC2CCOCC2)C1	-1	.	9	-1	.	.
